Data: PubChem BioAssay AID1159580 (chemical genetic matrix, 2015)
The whole screen tested about 5,500 compounds, of which about 2,000 (36%) were called active. Inconclusive results (about 18%) are left out. No stated cut-off is given here; in the data, active means normalized growth mostly below about 0.91 (no sharp cut-off); inconclusive means no clear call, values can overlap the other calls; inactive means mostly above about 0.92. This is one part of the list.

Assay: chemical genetic growth profiling, strain panel (AID 1159580);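 further: tested at 20 µM; growth read once vehicle control cultures reached saturation at 30 °C; 1 = growth at the plate median or of vehicle wells; lower values mean less growth of the strain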
Details: growth OD

Measured: normalized growth

COC(=O)C1[C@H]2C[C@H]3c4[nH]c5ccccc5c4CCN3C[C@@H]2CC[C@@H]1O (some centres not stated)
inactive: S. cerevisiae deletion strains, locus YJR075W, strain HOC1, hits give low values 1.02 | S. cerevisiae deletion strains, locus YKL009W, strain mrt4, hits give low values 0.996 | S. cerevisiae deletion strains, locus YKL068W, hits give low values 1.01 | S. cerevisiae deletion strains, locus YKL085W, strain MDH1 (second series), hits give low values 1.01 | S. cerevisiae deletion strains, locus YKL085W, strain MDH1, hits give low values 1.01 | S. cerevisiae deletion strains, locus YKL160W, strain elf1, hits give low values 0.987 | S. cerevisiae deletion strains, locus YKL190W, strain CNB1, hits give low values 1.02 | S. cerevisiae deletion strains, locus YKR001C, strain vps1, hits give low values 1.02 | S. cerevisiae deletion strains, locus YKR026C, strain gcn3, hits give low values 0.971 | S. cerevisiae deletion strains, locus YKR091W, strain srl3, hits give low values 0.985 | S. cerevisiae deletion strains, locus YLL001W, strain dnm1, hits give low values 0.984 | S. cerevisiae deletion strains, locus YLL026W, hits give low values 0.965 | S. cerevisiae deletion strains, locus YLL041C, strain sdh2, hits give low values 0.974 | S. cerevisiae deletion strains, locus YLR027C, strain aat2, hits give low values 0.988 | S. cerevisiae deletion strains, locus YLR039C, strain RIC1, hits give low values 1.02 | S. cerevisiae deletion strains, locus YLR058C, strain SHM2, hits give low values 1.01 | S. cerevisiae deletion strains, locus YLR102C, strain apc9, hits give low values 1.02 | S. cerevisiae deletion strains, locus YLR113W, strain HOG1, hits give low values 1.01 | S. cerevisiae deletion strains, locus YLR221C, strain rsa3, hits give low values 1.01 | S. cerevisiae deletion strains, locus YLR258W, strain gsy2, hits give low values 0.98 | S. cerevisiae deletion strains, locus YLR262C, strain YPT6 (second series), hits give low values 0.974 | S. cerevisiae deletion strains, locus YLR262C, strain YPT6, hits give low values 1 | S. cerevisiae deletion strains, locus YLR268W, strain sec22, hits give low values 1.06 | S. cerevisiae deletion strains, locus YLR320W, strain mms22, hits give low values 1.02 | S. cerevisiae deletion strains, locus YLR330W, strain CHS5, hits give low values 1.01 | S. cerevisiae deletion strains, locus YLR342W, strain FKS1 (second series), hits give low values 1 | S. cerevisiae deletion strains, locus YLR342W, strain FKS1, hits give low values 0.981 | S. cerevisiae deletion strains, locus YLR357W, strain rsc2, hits give low values 0.985 | S. cerevisiae deletion strains, locus YLR370C, strain arc18, hits give low values 0.965 | S. cerevisiae deletion strains, locus YLR371W, strain rom2, hits give low values 1.02 | S. cerevisiae deletion strains, locus YLR384C, strain iki3, hits give low values 0.969 | S. cerevisiae deletion strains, locus YLR418C, strain cdc73, hits give low values 1.02 | S. cerevisiae deletion strains, locus YML016C, strain PPZ1, hits give low values 1.01 | S. cerevisiae deletion strains, locus YML032C, strain rad52, hits give low values 1.03 | S. cerevisiae deletion strains, locus YML120C, strain ndi1, hits give low values 0.966 | S. cerevisiae deletion strains, locus YML124C, strain tub3, hits give low values 1.01 | S. cerevisiae deletion strains, locus YMR058W, strain fet3, hits give low values 0.974 | S. cerevisiae deletion strains, locus YMR078C, strain ctf18, hits give low values 1.01 | S. cerevisiae deletion strains, locus YMR125W, strain sto1, hits give low values 0.981 | S. cerevisiae deletion strains, locus YMR129W, hits give low values 0.988 | S. cerevisiae deletion strains, locus YMR205C, strain PFK2, hits give low values 0.991 | S. cerevisiae deletion strains, locus YMR223W, strain ubp8, hits give low values 1.01 | S. cerevisiae deletion strains, locus YMR231W, strain pep5, hits give low values 0.978 | S. cerevisiae deletion strains, locus YMR263W, strain SAP30, hits give low values 1.03 | S. cerevisiae deletion strains, locus YMR307W, strain GAS1, hits give low values 0.952 | S. cerevisiae deletion strains, locus YNL067W, strain RPL9B, hits give low values 1.03 | S. cerevisiae deletion strains, locus YNL071W, strain lat1, hits give low values 0.976 | S. cerevisiae deletion strains, locus YNL128W, strain TEP1, hits give low values 1.02 | S. cerevisiae deletion strains, locus YNL153C, strain GIM3, hits give low values 1.01 | S. cerevisiae deletion strains, locus YNL183C, strain NPR1, hits give low values 0.981 | S. cerevisiae deletion strains, locus YNL209W, strain ssb2, hits give low values 0.959 | S. cerevisiae deletion strains, locus YNL233W, strain BNI4, hits give low values 1.01 | S. cerevisiae deletion strains, locus YNL248C, strain rpa49, hits give low values 0.998 | S. cerevisiae deletion strains, locus YNL250W, strain rad50, hits give low values 1.02 | S. cerevisiae deletion strains, locus YNL271C, strain bni1, hits give low values 1.02 | S. cerevisiae deletion strains, locus YNL298W, strain CLA4, hits give low values 1.02 | S. cerevisiae deletion strains, locus YNL307C, strain MCK1, hits give low values 1.02 | S. cerevisiae deletion strains, locus YNL322C, strain KRE1 (second series), hits give low values 0.973 | S. cerevisiae deletion strains, locus YNL322C, strain KRE1, hits give low values 1.02 | S. cerevisiae deletion strains, locus YNR049C, strain mso1, hits give low values 0.97 | S. cerevisiae deletion strains, locus YNR052C, strain pop2, hits give low values 1.02 | S. cerevisiae deletion strains, locus YOL006C, strain TOP1, hits give low values 1.06 | S. cerevisiae deletion strains, locus YOL012C, strain htz1 0.74 | S. cerevisiae deletion strains, locus YOL147C, strain pex11, hits give low values 1.02 | S. cerevisiae deletion strains, locus YOR001W, strain rrp6, hits give low values 0.961 | S. cerevisiae deletion strains, locus YOR061W, strain CKA2, hits give low values 1.01 | S. cerevisiae deletion strains, locus YOR069W, strain VPS5, hits give low values 1.01 | S. cerevisiae deletion strains, locus YOR070C, strain gyp1, hits give low values 0.983 | S. cerevisiae deletion strains, locus YOR080W, strain dia2, hits give low values 0.934 | S. cerevisiae deletion strains, locus YOR083W, strain WHI5, hits give low values 0.979 | S. cerevisiae deletion strains, locus YOR106W, strain vam3, hits give low values 0.949 | S. cerevisiae deletion strains, locus YOR136W, strain idh2, hits give low values 1.02 | S. cerevisiae deletion strains, locus YOR144C, strain elg1, hits give low values 1.01 | S. cerevisiae deletion strains, locus YOR184W, strain ser1, hits give low values 1.01 | S. cerevisiae deletion strains, locus YOR231W, strain MKK1, hits give low values 1.02 | S. cerevisiae deletion strains, locus YOR265W, strain rbl2, hits give low values 0.978 | S. cerevisiae deletion strains, locus YOR270C, strain vph1, hits give low values 0.935 | S. cerevisiae deletion strains, locus YOR290C, strain snf2, hits give low values 0.974 | S. cerevisiae deletion strains, locus YOR316C, strain cot1, hits give low values 1.02 | S. cerevisiae deletion strains, locus YPL051W, strain arl3, hits give low values 0.961 | S. cerevisiae deletion strains, locus YPL055C, strain LGE1, hits give low values 1.02 | S. cerevisiae deletion strains, locus YPL078C, strain atp4, hits give low values 0.963 | S. cerevisiae deletion strains, locus YPL106C, strain sse1, hits give low values 0.906 | S. cerevisiae deletion strains, locus YPL240C, strain hsp82, hits give low values 0.995 | S. cerevisiae deletion strains, locus YPL241C, strain CIN2, hits give low values 1.01 | S. cerevisiae deletion strains, locus YPL256C, strain CLN2, hits give low values 0.998 | S. cerevisiae deletion strains, locus YPR119W, strain clb2, hits give low values 1.02 | S. cerevisiae deletion strains, locus YPR141C, strain kar3, hits give low values 1.02 | S. cerevisiae deletion strains, locus YPR163C, strain tif3, hits give low values 1.02 | S. cerevisiae deletion strains, locus YPR167C, strain met16, hits give low values 1.02 | S. cerevisiae deletion strains, strain wtn01, hits give low values 1.04 | S. cerevisiae strains, strain wild type, hits give low values 1
